PubChem BioAssay AID624304 (Sanford-Burnham Center for Chemical Genomics, 2012)
Among all 360,000 compounds or so, about 1,800 (0.5%) were called active. The sample holds actives, similar compounds and a random draw of the others, so the mix is not that of the screen. A number with no mark means an inactive call.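 How the source made its calls: active means interference check ratio from 0.5 to 1.5 plus GFP to RFP signal ratio inhibition reaching or exceeding a fixed threshold (cut at about 30% in these data, passing the limit was not always enough); inactive means the rest.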

test: suppressors of acrylamide-induced Pgst-4::GFP reporter in worms, primary screen, SKN-1 inhibitor project, whole organism, uHTS, GFP/RFP fluorescence ratio, strain VP596 (AID 624304); details: C. elegans VP596 Pgst-4::GFP/RFP ratio, 24 h, at 21.8 µM, active compounds read high

SMILES	inhibition
O=C(CCn1c(=S)[nH]c2ccccc2c1=O)NCCCN1CCCC1=O	36.5% (active)
CCOC(=O)/C=C/CN(C(=O)OC(C)(C)C)S(=O)(=O)N1CC=CC1	35.2% (active)
CC1CN(C(=O)CCC(=O)NCCCN2CCC(Cc3ccccc3)CC2)c2cc(Cl)ccc2O1 (stereo unspecified)	14.9%
COc1ccc(/C=C/C2=CC(C)(C)NC(=S)N2)c(OC)c1	-2.28%
CC(Oc1ccc(Cl)cc1)C(=O)OCC(=O)Nc1ncc(Cl)cc1Cl (stereo unspecified)	6.67%
NS(=O)(=O)c1ccccc1NC(=O)c1c(O)c2ccccc2[nH]c1=O	5.41%
C=CCSc1nnc2c(n1)-c1cccc3cccc-2c13	53.1% (active)
CCC(Cc1ccccc1)NS(=O)(=O)c1ccc2c(c1)NC(=O)CS2 (stereo unspecified)	-5.64%
O=C(NCc1ccco1)C1(c2ccc(Cl)cc2)CCCC1	-1.05%
C=C(C)Cn1c(N2CCN(CC)CC2)nc2c1c(=O)[nH]c(=O)n2C	16.3%
Cn1c(CC(=O)Nc2ccc(F)cc2)nnc1SCC(=O)NC1CCCCC1	7.79%
CC(=O)Nc1ccc(NC(=O)[C@@H](NC(=O)c2cccc(C)c2)C(C)C)cc1	12.9%
CC(Oc1ccc(Cl)cc1)c1ccnn1S(C)(=O)=O (stereo unspecified)	33.3% (active)
CC(C=Cc1ccccc1)=NNS(=O)(=O)c1ccc([N+](=O)[O-])cc1	21.6%
O=C(Nc1ccc2c(c1)CCC2)c1ccc(Br)s1	9.29%
COc1ccc2nc(-c3ccccn3)ccc2c1	18.4%
CCOc1ccc(OCC)c(NC(=O)CN(C)S(=O)(=O)c2cccc3nsnc23)c1	27.2%
Fc1ccccc1OCCSc1nc2ccccc2o1	36.2% (active)
O=C(CCc1ccc(S(=O)(=O)NC2CCCCC2)cc1)NCc1ccccc1	3.92%
COc1ccccc1-c1cc(NC(C)=O)c2ncc(-c3ccc(F)cc3)n2c1	18.1%
Fc1ccc(-c2ccc(CNCc3ccccn3)o2)cc1Cl	-1.67%
COc1ccccc1C(=O)N(C1=NC(C)CS1)c1ccc(Cl)cc1 (stereo unspecified)	-17.9%
CN(C(=O)c1ccccc1)c1nccnc1C#N	-2.1%
Cc1ccc(-c2nc3c(Cl)cc(C(F)(F)F)cn3c2Cc2cccc(Cl)c2)cc1	9.6%
Clc1ccc(Cc2nnc(-c3cccs3)o2)cc1	-1.16%
CCO[C@@H]1OC(C(=O)NCc2nc3ccccc3[nH]2)=C[C@H](C2CCCCC2)[C@H]1CCCO	7.19%
